Assay results published in the supplement of paper PMC11732987, “Enantioselective OTUD7B fragment discovery through chemoproteomics screening and high-throughput optimisation” (Communications Chemistry, 2025).

How the values were obtained:
Assay in all cases: log2 ratio of Biotin-Ahx-Ub-VS probe labelling (fragment/DMSO); higher = less target engagement (more negative = stronger competition), active = hit call of the paper (q ≤ 0.05, log2 ratio ≤ -1)
Details in all cases: compound concentration: 200 uM; treatment time: 3 h
[1] = target: USP34 (UniProt Q70CQ2)
USP34, sequence (Q70CQ2 whole entry, the tested form may be a part): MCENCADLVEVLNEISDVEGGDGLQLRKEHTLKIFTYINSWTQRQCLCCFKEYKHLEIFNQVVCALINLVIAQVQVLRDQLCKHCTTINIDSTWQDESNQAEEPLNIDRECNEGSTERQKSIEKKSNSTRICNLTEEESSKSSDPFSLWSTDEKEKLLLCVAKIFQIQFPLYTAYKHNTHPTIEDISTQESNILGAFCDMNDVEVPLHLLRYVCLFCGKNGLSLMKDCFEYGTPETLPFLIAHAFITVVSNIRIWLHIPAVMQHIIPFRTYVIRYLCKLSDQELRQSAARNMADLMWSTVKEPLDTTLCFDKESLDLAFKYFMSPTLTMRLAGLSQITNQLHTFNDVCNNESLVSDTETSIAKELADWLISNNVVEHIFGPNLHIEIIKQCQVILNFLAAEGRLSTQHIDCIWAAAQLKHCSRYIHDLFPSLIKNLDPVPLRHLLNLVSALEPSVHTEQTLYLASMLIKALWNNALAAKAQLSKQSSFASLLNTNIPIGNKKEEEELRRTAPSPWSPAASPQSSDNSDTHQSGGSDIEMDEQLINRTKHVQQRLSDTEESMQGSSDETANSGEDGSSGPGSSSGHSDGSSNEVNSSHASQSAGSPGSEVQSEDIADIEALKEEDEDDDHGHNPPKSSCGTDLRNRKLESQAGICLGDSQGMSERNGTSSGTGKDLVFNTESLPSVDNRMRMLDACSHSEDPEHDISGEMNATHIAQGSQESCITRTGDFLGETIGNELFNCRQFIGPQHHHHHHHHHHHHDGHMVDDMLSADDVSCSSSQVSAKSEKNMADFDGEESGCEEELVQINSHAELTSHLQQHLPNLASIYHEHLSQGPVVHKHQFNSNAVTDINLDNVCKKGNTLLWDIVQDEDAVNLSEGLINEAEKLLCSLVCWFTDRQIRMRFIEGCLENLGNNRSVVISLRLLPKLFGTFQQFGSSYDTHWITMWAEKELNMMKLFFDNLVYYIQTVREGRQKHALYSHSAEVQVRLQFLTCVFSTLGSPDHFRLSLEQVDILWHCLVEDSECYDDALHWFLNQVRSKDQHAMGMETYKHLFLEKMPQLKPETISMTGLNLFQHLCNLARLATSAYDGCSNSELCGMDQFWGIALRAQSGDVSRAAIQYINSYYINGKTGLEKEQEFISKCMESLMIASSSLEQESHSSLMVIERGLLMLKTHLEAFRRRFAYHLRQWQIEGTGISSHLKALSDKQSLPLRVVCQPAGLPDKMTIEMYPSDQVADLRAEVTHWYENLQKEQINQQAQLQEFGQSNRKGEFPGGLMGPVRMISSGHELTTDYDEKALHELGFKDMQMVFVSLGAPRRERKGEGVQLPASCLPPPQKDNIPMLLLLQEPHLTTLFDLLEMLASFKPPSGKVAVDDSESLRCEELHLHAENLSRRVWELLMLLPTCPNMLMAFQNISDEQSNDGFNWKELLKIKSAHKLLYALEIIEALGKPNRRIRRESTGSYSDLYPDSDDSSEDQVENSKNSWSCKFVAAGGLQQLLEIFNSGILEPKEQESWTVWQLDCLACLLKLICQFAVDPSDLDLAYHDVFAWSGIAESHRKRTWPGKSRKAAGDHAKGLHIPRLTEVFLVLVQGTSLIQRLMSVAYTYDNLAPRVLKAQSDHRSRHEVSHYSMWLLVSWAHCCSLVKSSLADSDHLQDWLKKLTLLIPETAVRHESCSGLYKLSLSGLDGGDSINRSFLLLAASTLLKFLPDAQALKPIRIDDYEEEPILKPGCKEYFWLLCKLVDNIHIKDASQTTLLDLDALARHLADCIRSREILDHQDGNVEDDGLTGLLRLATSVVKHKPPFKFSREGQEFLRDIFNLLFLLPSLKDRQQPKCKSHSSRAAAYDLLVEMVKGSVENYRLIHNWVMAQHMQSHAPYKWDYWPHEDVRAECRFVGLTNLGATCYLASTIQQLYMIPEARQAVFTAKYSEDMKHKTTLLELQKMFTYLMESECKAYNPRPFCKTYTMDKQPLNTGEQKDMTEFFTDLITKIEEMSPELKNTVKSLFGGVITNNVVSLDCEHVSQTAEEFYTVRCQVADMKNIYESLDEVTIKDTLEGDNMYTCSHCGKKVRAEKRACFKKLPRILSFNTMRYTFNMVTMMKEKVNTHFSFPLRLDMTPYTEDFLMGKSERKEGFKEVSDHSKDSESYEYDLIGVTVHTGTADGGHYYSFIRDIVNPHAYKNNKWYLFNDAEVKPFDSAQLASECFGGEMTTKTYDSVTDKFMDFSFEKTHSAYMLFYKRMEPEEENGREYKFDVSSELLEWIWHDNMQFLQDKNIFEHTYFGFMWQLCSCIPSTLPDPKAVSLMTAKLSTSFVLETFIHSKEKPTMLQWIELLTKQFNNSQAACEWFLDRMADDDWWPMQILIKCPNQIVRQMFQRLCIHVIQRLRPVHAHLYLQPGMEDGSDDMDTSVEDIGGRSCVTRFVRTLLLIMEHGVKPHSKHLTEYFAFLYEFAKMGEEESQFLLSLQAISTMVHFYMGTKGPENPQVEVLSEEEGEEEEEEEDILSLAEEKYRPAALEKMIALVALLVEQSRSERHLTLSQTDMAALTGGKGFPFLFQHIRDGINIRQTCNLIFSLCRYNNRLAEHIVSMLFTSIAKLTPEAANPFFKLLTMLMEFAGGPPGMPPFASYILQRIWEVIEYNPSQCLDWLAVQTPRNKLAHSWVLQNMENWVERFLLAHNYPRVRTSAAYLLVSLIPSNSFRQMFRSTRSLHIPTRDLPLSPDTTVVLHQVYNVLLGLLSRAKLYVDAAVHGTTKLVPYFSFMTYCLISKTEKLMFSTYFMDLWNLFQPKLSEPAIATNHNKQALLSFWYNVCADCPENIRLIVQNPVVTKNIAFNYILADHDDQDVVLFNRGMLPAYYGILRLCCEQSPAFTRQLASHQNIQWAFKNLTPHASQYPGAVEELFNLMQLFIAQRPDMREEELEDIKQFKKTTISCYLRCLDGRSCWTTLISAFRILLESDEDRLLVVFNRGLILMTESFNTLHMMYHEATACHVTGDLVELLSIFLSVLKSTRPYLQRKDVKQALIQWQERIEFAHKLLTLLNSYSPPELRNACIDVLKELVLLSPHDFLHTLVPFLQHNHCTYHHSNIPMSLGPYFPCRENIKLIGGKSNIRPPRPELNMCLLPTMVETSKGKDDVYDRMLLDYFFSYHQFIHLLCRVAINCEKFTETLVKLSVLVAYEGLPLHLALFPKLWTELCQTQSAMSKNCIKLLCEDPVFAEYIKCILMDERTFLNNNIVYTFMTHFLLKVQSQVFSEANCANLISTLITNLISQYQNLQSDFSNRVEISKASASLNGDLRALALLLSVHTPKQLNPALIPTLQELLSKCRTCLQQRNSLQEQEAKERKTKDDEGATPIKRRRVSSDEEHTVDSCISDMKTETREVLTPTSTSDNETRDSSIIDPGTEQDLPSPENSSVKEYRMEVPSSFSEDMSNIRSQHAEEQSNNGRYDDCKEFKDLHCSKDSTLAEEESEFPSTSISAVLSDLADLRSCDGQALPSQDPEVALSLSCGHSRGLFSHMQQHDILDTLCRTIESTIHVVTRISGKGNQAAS
How it was run: (§1)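 Triplicate samples of HEK293T lysate, 495 µg each, received fragment at 200 µM or vehicle for 3 h, followed by Biotin-Ahx-Ub-VS (0.5 µM final) for 1 h. After NeutrAvidin enrichment of labelled DUBs and LysC/trypsin digestion, peptides were run by diaPASEF LC-MS/MS. The values are average log2 fragment/vehicle ratios from global-median-normalised Spectronaut label-free quantities, tested by unpaired t-test on proteins having ≥2 unique peptides.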

[2] = target: T1, USP36 (UniProt Q9P275)
T1 sequence (whole entry): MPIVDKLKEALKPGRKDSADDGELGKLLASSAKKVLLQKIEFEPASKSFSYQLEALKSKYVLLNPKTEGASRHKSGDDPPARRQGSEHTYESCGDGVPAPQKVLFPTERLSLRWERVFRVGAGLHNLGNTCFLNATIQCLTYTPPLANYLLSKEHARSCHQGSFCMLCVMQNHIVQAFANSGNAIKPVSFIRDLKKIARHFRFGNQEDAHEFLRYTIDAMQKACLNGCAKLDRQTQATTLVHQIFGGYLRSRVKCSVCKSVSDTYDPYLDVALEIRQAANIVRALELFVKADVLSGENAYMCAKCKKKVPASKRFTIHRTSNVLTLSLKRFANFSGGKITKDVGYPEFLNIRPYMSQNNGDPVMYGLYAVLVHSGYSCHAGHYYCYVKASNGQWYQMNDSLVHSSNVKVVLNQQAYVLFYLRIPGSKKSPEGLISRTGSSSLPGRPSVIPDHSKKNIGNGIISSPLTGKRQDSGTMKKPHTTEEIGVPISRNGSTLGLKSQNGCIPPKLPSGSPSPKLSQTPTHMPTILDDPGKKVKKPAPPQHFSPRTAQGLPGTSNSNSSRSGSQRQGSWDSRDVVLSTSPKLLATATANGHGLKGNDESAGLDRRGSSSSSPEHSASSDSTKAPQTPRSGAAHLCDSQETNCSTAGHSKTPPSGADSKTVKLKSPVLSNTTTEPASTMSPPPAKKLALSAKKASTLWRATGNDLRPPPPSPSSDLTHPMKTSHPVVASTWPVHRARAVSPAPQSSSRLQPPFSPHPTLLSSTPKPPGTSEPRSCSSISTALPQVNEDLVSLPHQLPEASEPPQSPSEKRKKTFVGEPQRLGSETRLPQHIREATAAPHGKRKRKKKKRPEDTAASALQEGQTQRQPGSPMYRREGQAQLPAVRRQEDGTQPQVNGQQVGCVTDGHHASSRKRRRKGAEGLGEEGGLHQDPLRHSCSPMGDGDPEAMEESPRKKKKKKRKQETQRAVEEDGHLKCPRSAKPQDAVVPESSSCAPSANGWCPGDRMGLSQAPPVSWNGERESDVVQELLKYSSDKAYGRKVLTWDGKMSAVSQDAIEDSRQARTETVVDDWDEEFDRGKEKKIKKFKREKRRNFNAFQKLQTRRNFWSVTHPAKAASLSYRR
How it was run: as §1

[3] = target: T2, USP38 (UniProt Q8NB14)
T2 sequence (whole entry): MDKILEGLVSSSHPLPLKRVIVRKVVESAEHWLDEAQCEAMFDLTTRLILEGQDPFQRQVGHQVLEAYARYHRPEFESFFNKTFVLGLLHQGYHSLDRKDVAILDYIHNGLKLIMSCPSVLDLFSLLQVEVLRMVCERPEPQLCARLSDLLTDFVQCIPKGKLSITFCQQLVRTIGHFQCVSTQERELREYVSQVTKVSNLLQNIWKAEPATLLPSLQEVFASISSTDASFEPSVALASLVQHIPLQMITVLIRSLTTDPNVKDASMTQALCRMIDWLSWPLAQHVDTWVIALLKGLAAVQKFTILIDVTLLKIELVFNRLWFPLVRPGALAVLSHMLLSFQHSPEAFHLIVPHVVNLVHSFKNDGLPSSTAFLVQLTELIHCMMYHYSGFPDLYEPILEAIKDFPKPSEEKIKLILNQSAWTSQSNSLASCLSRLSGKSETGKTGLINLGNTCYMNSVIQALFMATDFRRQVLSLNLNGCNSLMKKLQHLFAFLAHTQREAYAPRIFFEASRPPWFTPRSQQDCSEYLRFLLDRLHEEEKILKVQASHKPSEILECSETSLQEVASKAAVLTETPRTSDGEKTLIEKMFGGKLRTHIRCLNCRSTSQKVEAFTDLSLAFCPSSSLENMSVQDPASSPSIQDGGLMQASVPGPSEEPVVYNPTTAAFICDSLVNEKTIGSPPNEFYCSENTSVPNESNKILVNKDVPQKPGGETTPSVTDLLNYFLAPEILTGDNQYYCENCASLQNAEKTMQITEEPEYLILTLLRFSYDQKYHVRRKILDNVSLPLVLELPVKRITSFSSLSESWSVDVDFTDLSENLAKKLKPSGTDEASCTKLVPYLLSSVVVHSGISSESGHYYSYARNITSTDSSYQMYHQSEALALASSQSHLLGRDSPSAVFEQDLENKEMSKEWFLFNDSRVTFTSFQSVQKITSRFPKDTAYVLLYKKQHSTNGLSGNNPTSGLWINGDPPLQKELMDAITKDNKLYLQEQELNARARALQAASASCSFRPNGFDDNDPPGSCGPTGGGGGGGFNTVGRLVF
How it was run: as §1

[4] = target: T3, USP39 (UniProt Q53GS9)
T3 sequence (whole entry): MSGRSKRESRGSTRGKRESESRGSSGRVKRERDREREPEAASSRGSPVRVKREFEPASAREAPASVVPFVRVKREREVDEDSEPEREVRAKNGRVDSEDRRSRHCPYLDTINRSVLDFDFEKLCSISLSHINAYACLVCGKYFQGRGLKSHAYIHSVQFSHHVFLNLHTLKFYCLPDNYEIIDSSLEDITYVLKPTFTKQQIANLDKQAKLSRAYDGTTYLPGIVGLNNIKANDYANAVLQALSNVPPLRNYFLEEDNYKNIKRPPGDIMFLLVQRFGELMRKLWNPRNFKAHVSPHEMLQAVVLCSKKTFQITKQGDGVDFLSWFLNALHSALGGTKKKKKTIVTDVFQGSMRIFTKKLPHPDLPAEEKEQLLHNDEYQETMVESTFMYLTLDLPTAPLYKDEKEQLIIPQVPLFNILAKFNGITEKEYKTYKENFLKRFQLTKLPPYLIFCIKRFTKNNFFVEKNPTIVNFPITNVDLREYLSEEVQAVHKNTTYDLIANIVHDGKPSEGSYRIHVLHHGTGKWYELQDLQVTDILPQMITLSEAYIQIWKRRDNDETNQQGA
How it was run: as §1

[5] = target: T4, USP4 (UniProt Q13107)
T4 sequence (whole entry): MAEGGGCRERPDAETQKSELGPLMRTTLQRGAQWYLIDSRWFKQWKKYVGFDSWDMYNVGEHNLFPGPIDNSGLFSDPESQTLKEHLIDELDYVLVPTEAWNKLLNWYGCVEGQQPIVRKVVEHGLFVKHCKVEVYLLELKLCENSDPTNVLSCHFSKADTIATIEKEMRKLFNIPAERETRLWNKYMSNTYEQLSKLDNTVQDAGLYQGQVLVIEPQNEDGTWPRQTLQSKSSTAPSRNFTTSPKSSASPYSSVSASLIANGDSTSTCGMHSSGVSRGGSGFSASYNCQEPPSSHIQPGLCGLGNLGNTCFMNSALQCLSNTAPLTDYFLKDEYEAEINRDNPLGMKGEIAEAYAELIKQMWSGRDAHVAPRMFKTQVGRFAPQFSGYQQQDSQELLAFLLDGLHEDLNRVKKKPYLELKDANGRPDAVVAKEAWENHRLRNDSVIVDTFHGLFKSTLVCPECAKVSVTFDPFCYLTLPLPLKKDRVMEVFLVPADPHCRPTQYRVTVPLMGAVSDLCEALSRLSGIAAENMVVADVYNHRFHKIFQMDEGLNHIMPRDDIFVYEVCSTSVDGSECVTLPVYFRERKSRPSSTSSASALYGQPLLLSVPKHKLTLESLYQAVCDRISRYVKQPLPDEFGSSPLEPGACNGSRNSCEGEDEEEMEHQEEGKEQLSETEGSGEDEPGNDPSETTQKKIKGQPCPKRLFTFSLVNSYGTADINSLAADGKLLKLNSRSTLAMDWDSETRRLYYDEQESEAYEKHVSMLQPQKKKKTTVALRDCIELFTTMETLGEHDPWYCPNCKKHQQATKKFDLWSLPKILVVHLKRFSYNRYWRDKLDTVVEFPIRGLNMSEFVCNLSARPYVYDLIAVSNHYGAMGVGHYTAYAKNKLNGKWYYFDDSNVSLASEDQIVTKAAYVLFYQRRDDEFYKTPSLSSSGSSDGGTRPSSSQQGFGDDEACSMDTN
How it was run: as §1

Measured: log2 ratio of Biotin-Ahx-Ub-VS probe labelling

Cl.Cn1ncc2c1CC(NC(=O)CCl)CC2 (stereo not given)
inactive: [1] 0.0665 | [2] -0.0622 | [3] 0.034 | [4] -0.0219 | [5] 0.0879
